Measurements published in PubChem BioAssay AID434961 (Broad Institute, 2010).
The whole screen tested about 7,700 compounds, of which about 15 (0.2%) were called active. Inconclusive results (about 6%) are left out. This is one part of a sample in which actives are shown more often than they occur.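 The calls were made as follows: active = more than half of replicate wells with inhibition above about 18% (limit read from the data, passing the limit was not always enough); inconclusive = exactly half of replicate wells above that limit; inactive = fewer than half of replicates above it.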

target: Regulator of chromosome condensation (Homo sapiens) + GTP-binding nuclear protein Ran (Homo sapiens) + Importin subunit beta-1 (Homo sapiens) (UniProt P18754+P62826+Q14974); experiment: inhibitors of Ran–importin-beta complex formation, primary screen, biochemical, CFP-Ran/YFP-importin-beta FRET, RCC1, cell-free (AID 434961); conditions: active compounds read high, concentration not given here;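 also: 0% = DMSO wells and 100% inhibition = RanGDP control wells on each plate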

inhibition, inactive:
Cc1ccc(S(=O)(=O)Nc2ccc3c(c2)CC(=O)N([C@H](C)CO)C[C@@H](C)[C@@H](CN(C)C(=O)Nc2c(C)noc2C)O3)cc1 1.18%
C[C@H]1CN([C@@H](C)CO)C(=O)c2cccc(NC(=O)c3cnccn3)c2O[C@@H]1CN(C)C(=O)Nc1ccccc1 -1.79%
C[C@H]1CCCCO[C@H](CN(C)C(=O)C2CCCCC2)[C@@H](C)CN([C@@H](C)CO)C(=O)c2cc(NS(=O)(=O)c3cccs3)ccc2O1 2.26%
C[C@@H]1CN([C@H](C)CO)C(=O)c2cc(NC(=O)c3ccncc3)ccc2O[C@@H](C)CCCCO[C@H]1CN(C)Cc1ccc(C(=O)O)cc1 -0.563%
COc1ccc(NC(=O)Nc2ccc3c(c2)C(=O)N([C@H](C)CO)C[C@H](C)[C@@H](CN(C)C)O3)cc1 -2.6%
COc1ccc(CN(C)C[C@@H]2Oc3c(NS(=O)(=O)c4ccc(OC)cc4)cccc3C(=O)N([C@@H](C)CO)C[C@H]2C)cc1 0.462%
C[C@@H]1CCCCO[C@@H](CN(C)C(=O)Nc2cccc3ccccc23)[C@@H](C)CN([C@@H](C)CO)C(=O)c2cc(N(C)C)ccc2O1 2.86%
Cc1noc(C)c1NC(=O)N(C)C[C@H]1Oc2c(NS(=O)(=O)c3ccccc3)cccc2C(=O)N([C@H](C)CO)C[C@@H]1C 4.19%
C[C@H]1CN([C@@H](C)CO)C(=O)CCCn2cc(nn2)CO[C@H]1CN(C)S(=O)(=O)c1ccc(Oc2ccccc2)nc1 0.77%
C[C@@H]1CCCCO[C@@H](CN(C)Cc2ccccc2)[C@H](C)CN([C@@H](C)CO)C(=O)c2cc(NS(=O)(=O)c3ccccc3)ccc2O1 1.85%
C[C@@H]1CN([C@@H](C)CO)C(=O)c2cc(NS(=O)(=O)c3cccs3)ccc2O[C@@H]1CN(C)C(=O)Nc1ccc(F)cc1 -0.701%
C[C@@H]1CN([C@H](C)CO)C(=O)c2cc(NC(=O)c3ccncc3)ccc2O[C@@H](C)CCCCO[C@H]1CN(C)S(=O)(=O)c1ccc(F)cc1 0.556%
COc1ccc(NC(=O)Nc2ccc3c(c2)C(=O)N([C@@H](C)CO)C[C@H](C)[C@H](CN(C)C)O3)cc1 4.32%
C[C@@H]1CCCCO[C@@H](CN(C)C(=O)C2CCCCC2)[C@@H](C)CN([C@@H](C)CO)C(=O)c2cc(NC(=O)Nc3ccccc3)ccc2O1 -1.24%
COc1ccc(NC(=O)Nc2ccc3c(c2)C(=O)N([C@H](C)CO)C[C@@H](C)[C@@H](CN(C)S(=O)(=O)c2cn(C)cn2)O3)cc1 0.222%
C[C@H]1CN([C@@H](C)CO)C(=O)c2cccc(NC(=O)C3CCOCC3)c2O[C@H]1CN(C)Cc1ccc(Oc2ccccc2)cc1 5.74%
C[C@@H]1CN([C@@H](C)CO)C(=O)c2cc(NC(=O)Nc3ccc4c(c3)OCO4)ccc2O[C@@H]1CN(C)C -2.36%
C[C@H]1CCCCO[C@@H](CN(C)S(=O)(=O)c2ccccc2)[C@@H](C)CN([C@@H](C)CO)C(=O)c2cc(N(C)C)ccc2O1 1.05%
C[C@H]1CN([C@@H](C)CO)C(=O)c2cc(NC(=O)C3CC3)ccc2O[C@@H]1CN(C)Cc1ccc(Cl)c(Cl)c1 -5.2%
CNC[C@H]1Oc2c(NC(=O)Nc3c(C)noc3C)cccc2C(=O)N([C@@H](C)CO)C[C@H]1C 1.31%
CNC[C@H]1Oc2c(cccc2N(C)C)C(=O)N([C@H](C)CO)C[C@H]1C -1.15%
COc1ccc(NC(=O)Nc2ccc3c(c2)C(=O)N([C@@H](C)CO)C[C@H](C)[C@@H](CN(C)S(=O)(=O)c2cn(C)cn2)O3)cc1 1.4%
C[C@H]1CN([C@@H](C)CO)C(=O)c2cccc(NS(=O)(=O)c3ccc(Cl)cc3)c2O[C@H]1CN(C)Cc1ccncc1 -0.815%
C[C@@H]1CN([C@H](C)CO)C(=O)c2cc(NC(=O)Nc3ccccc3)ccc2O[C@@H](C)CCCCO[C@H]1CN(C)S(=O)(=O)c1ccc(F)cc1 4.18%
C[C@H](CO)N1C[C@H](C)[C@@H](CN(C)C(=O)NC2CCCCC2)Oc2ccc(N(C)C)cc2C1=O 3.39%
C[C@H]1CN([C@@H](C)CO)C(=O)c2cccc(NS(=O)(=O)c3cn(C)cn3)c2O[C@@H]1CN(C)C 0.914%
C[C@@H]1CCCCO[C@@H](CN(C)S(=O)(=O)c2ccccc2)[C@@H](C)CN([C@@H](C)CO)C(=O)c2cc(NS(C)(=O)=O)ccc2O1 1.15%
C[C@H](CO)N1C[C@H](C)[C@@H](CN(C)C(=O)Nc2ccc3c(c2)OCO3)Oc2ccc(N(C)C)cc2C1=O -2.04%
C[C@H]1CN([C@@H](C)CO)C(=O)c2cccc(NS(=O)(=O)c3ccc(Cl)cc3)c2O[C@H]1CN(C)S(=O)(=O)c1cn(C)cn1 -0.913%
C[C@H](CO)N1C[C@H](C)[C@H](CN(C)Cc2ccncc2)OCCCC[C@H](C)Oc2ccc(NC(=O)CCCN(C)C)cc2C1=O 1.3%
COc1ccc(CN(C)C[C@H]2Oc3ccc(NC(=O)Nc4ccc(C(F)(F)F)cc4)cc3C(=O)N([C@@H](C)CO)C[C@@H]2C)cc1 -6.63%
C[C@@H]1CN([C@H](C)CO)C(=O)CCCn2cc(nn2)CO[C@@H]1CN(C)C(=O)Nc1ccc(N2CCCCC2)cc1 10.6%
C[C@@H]1CN([C@@H](C)CO)C(=O)Cc2cc(NS(=O)(=O)c3cn(C)cn3)ccc2O[C@@H]1CN(C)C(=O)Nc1ccc(F)cc1 -4.41%
COc1ccc(CN(C)C[C@@H]2OCCCC[C@H](C)Oc3ccc(NC(=O)Nc4c(C)noc4C)cc3C(=O)N([C@H](C)CO)C[C@@H]2C)cc1 0.0847%
CNC[C@H]1OCCCC[C@@H](C)Oc2ccc(N)cc2C(=O)N([C@H](C)CO)C[C@@H]1C 7.03%
C[C@@H]1CN([C@H](C)CO)C(=O)CCCn2cc(nn2)CO[C@H]1CN(C)C(=O)Nc1cccc2ccccc12 -3.4%
C[C@H](CO)N1C[C@H](C)[C@@H](CN(C)C(=O)Nc2cccc3ccccc23)Oc2ccc(NC(=O)NC3CCCCC3)cc2CC1=O -2.7%
C[C@H]1CCCCO[C@H](CN(C)C(=O)CCC(F)(F)F)[C@@H](C)CN([C@@H](C)CO)C(=O)c2cc(NC(=O)CCC(F)(F)F)ccc2O1 4.31%
Cc1noc(C)c1S(=O)(=O)Nc1cccc2c1O[C@@H](CN(C)Cc1ccc(C(F)(F)F)cc1)[C@@H](C)CN([C@@H](C)CO)C2=O -1.54%
C[C@@H]1CCCCO[C@@H](CN(C)Cc2ccncc2)[C@H](C)CN([C@@H](C)CO)C(=O)c2cc(NC(=O)c3ccncc3)ccc2O1 5.19%
C[C@H](CO)N1C[C@H](C)[C@@H](CN(C)S(=O)(=O)c2ccccc2)Oc2ccc(NC(=O)NC3CCCCC3)cc2C1=O 3.44%
C[C@H]1CN([C@@H](C)CO)C(=O)Cc2cc(NC(=O)C3CC3)ccc2O[C@@H]1CN(C)C(=O)Nc1ccccc1 -14.8%
C[C@H](CO)N1C[C@H](C)[C@H](CN(C)Cc2ccc3c(c2)OCO3)Oc2c(NC(=O)c3ccncc3)cccc2C1=O -1.01%
C[C@@H]1CCCCO[C@@H](CN(C)S(=O)(=O)c2cn(C)cn2)[C@H](C)CN([C@@H](C)CO)C(=O)c2cc(NC(=O)c3ccccc3)ccc2O1 1.13%
CNC[C@@H]1Oc2ccc(NC(=O)Nc3ccc4c(c3)OCO4)cc2CC(=O)N([C@@H](C)CO)C[C@@H]1C -0.999%
C[C@H]1CN([C@@H](C)CO)C(=O)Cc2cc(NC(=O)Cc3ccccc3)ccc2O[C@@H]1CN(C)S(=O)(=O)c1cccs1 -0.944%
CNC[C@H]1Oc2ccc(NC(=O)NC(C)C)cc2CC(=O)N([C@H](C)CO)C[C@H]1C -4.07%
CC(C)NC(=O)Nc1ccc2c(c1)C(=O)N([C@@H](C)CO)C[C@@H](C)[C@@H](CN(C)C)OCCCC[C@H](C)O2 -4.5%
COc1ccc(NC(=O)Nc2ccc3c(c2)C(=O)N([C@@H](C)CO)C[C@@H](C)[C@H](CN(C)Cc2ccc(C(=O)O)cc2)O3)cc1 0.138%
C[C@@H]1CN([C@H](C)CO)C(=O)c2cccc(NS(=O)(=O)c3ccc(Cl)cc3)c2O[C@@H]1CN(C)C -2.17%
COc1ccc(CN(C)C[C@H]2Oc3ccc(NC(=O)Nc4ccc(C(F)(F)F)cc4)cc3C(=O)N([C@H](C)CO)C[C@H]2C)cc1 -1.47%
COc1ccc(S(=O)(=O)N(C)C[C@H]2Oc3ccc(NC(=O)Nc4ccc(C(F)(F)F)cc4)cc3CC(=O)N([C@@H](C)CO)C[C@@H]2C)cc1 3.32%
C[C@H](CO)N1C[C@H](C)[C@H](CN(C)Cc2ccc3c(c2)OCO3)Oc2ccc(NC(=O)CCC(F)(F)F)cc2CC1=O 0.912%
Cc1noc(C)c1S(=O)(=O)Nc1cccc2c1O[C@H](CN(C)C(=O)NC1CCCCC1)[C@H](C)CN([C@@H](C)CO)C2=O -6.51%
Cc1noc(C)c1NC(=O)Nc1ccc2c(c1)C(=O)N([C@@H](C)CO)C[C@@H](C)[C@@H](CN(C)C(=O)CCCN(C)C)OCCCC[C@@H](C)O2 -4.32%
